# Reference: PubChem BioAssay (NCATS)
# “And” between values parts separate entries of the source, which are not always exact repeats. Equal entries are not always repeated. Inconclusive results are not listed. A number with no mark means an inactive call. The source made the active and inactive calls. The call rests on the fitted dose curve; in most records, active means well fitted cell-killing curve with a large enough effect; inconclusive means small, poorly fitted or top-dose-only effect, or effect the other way; inactive means no such curve, though single readings can be large or run the other way.
# Assay: Viability qHTS for spleen associated tyrosine kinase inhibitor (SYKi) drug resistant MV4-11 cells (AID 1963824); further: nearly all actives have a fitted effect of over 35% in size
# Conditions: SYKi-resistant MV4-11 viability, CellTiter-Glo, 72 h; series mostly up to 45 µM; viability, % of control: at the top concentration
# Text: Department of Medicine, Hematology/Oncology
# University Hospital Frankfurt, Germany.
# Trials have shown promising clinical activity of the selective SYK inhibitor entospletinib in patients with high expressing HOXA9/MEIS1 acute leukemias. As the development of resistance mechanisms is a common problem in the use of targeted drugs, we performed a chemical library screen to identify drug sensitivities in SYK inhibitor resistant AML cells. […] Glucocorticoids are potent immunosuppressants which work in part by inhibiting the transcription of cytokine genes.
# Described herein is a viability screen to look for activity in the SYK inhibitor drug resistant cell line against four NCATS compound libraries (MIPE 5.0, NPC, NPACT, and Kinase) totaling 11372 compounds. Active hits were reacquired for confirmation and further secondary assay testing.
# SEQUENCE No. (e.g., 1, 2, 3, etc.); […] (e.g., Cells, Incubation, Reagent, etc.); VALUE; DESCRIPTION.
# 1; Media; 2uL; white, solid-bottom Corning assay plate.
# 2; Compounds; 23nL; Echo acoustic dispenser.
# 3; Cell; 5uL; 500 cells per well.
# 4: Incubation; 72hr; 37 C, 5% CO2, 95% humidity.
# 5; Reagent; 3uL; CellTiter-Glo reagent (Promega).
# 6; Incubation; 10min; room temperature.
# 7; Detection; Luminescence; ViewLux plate reader (PerkinElmer).
# NOTES (numbers refer to Sequence numbers above
# 1. Quantitative high-throughput screening (qHTS) of small molecule compounds was conducted on drug resistant SYKi MV4-11 cell line.
# 2. Twenty-three nanoliter of small molecule compounds were added to each assay plates using the Echo acoustic dispenser (Beckman Coulter).
# 3. Cells were seeded into the assay plates at a final density of 500 cells in 5uL of media per well using the Multidrop Combi dispenser.
# 4. Plates were covered with stainless steel gasketed lids and incubated for 72 hours at standard cell culture conditions.
# 5. Viability was assessed by adding 3uL of CellTiter-Glo detection reagent (Promega).
# 6. Plates were covered with gasket lids and incubated for 10 minutes at room temperature.
# 7. Luminescence was measured on a ViewLux plate reader (PerkinElmer).
# Potency means the concentration at half of the fitted maximal effect.
Compound,Potency,"viability, % of control"
CNC(=O)c1ccccc1Nc1cc(Nc2ccc(N3CCOCC3)cc2OC)ncc1C(F)(F)F,0.326 µM (active),
CCn1c(=O)c(-c2ccc(-c3cncs3)cc2Cl)cc2cnc(Nc3ccc(N4CCN(C)CC4)cc3)nc21,0.461 µM (active),
NC(=O)Nc1cc(-c2ccc(CN3CCOCC3)cc2)sc1C(N)=O,0.468 µM (active),
CC(C)(C)C[C@H]1N[C@@H](C(=O)NC2CCC(O)CC2)[C@H](c2cccc(Cl)c2F)[C@@]12C(=O)Nc1cc(Cl)ccc12 (stereo not given in full),6.61 µM (active),
COc1cc2c(cc1OC)[C@@H]1C(=O)c3ccc4c(c3O[C@@H]1CO2)C=CC(C)(C)O4,146 nM (active) and 166 nM (active),
CC[C@@H](Nc1c(Nc2cccc(C(=O)N(C)C)c2O)c(=O)c1=O)c1ccc(C)o1,,69.7%
COC(=O)c1c(C)cc(OC(=O)c2c(C)cc(OC)cc2OC)cc1O[C@@H]1O[C@H](CO)[C@@H](O)[C@H](O)[C@H]1O,,86.3% [at 17.3 µM]
Cc1nc(NC(=O)N2CCC[C@H]2C(N)=O)sc1-c1ccnc(C(C)(C)C(F)(F)F)c1,11.6 µM (active) and 16.6 µM (active),
Nc1ncn([C@H]2C[C@H](O)[C@@H](CO)O2)c(=O)n1,4.68 µM (active),
CC1=C(CO)C(=O)O[C@@H]([C@@H](C)[C@H]2CC[C@H]3[C@@H]4C[C@H]5O[C@]56[C@@H](O)C=CC(=O)[C@]6(C)[C@H]4CC[C@]23C)C1,317 nM (active) and 263 nM (active),
CC(C)(C)c1cnc(CSc2cnc(NC(=O)C3CCNCC3)s2)o1,0.332 µM (active),
CCCCC(CC)CNC(=O)CC(C)OC(=O)CCC(=O)O (stereo not given),,88.7%
CN(CC(=O)N(Cc1ccc(C2CCCCC2)cc1)c1ccc(C(=O)O)cc1)S(=O)(=O)c1c(F)c(F)c(F)c(F)c1F,1.03 µM (active),
O=C(O)CCc1cccc(O)c1O[C@@H]1O[C@H](CO)[C@@H](O)[C@H](O)[C@H]1O,,75.2%
COc1c(O)cc2c(c1O)[C@@H]1O[C@H](CO)[C@@H](O)[C@H](O)[C@H]1OC2=O,,109%
CCN[C@H]1C[C@H](C)S(=O)(=O)c2sc(S(N)(=O)=O)cc21,,89.5%
CC1(C)CC[C@]2(C(=O)O[C@@H]3O[C@H](CO)[C@@H](O)[C@H](O)[C@H]3O)CC[C@]3(C)C(=CCC4[C@@]5(C)C[C@@H](O)[C@H](O)[C@@](C)(CO)C5CC[C@]43C)C2[C@@H]1O (stereo not given in full),,79.1% [at 17.3 µM]
Nc1nc(Nc2ccc3c(c2)CC[C@@H](N2CCCC2)CC3)nn1-c1cc2c(nn1)-c1ccccc1CCC2,0.417 µM (active),
O=C(NCc1ccncc1)C12C[C@H]3C[C@@H](C1)CC(c1ccc(Cl)cc1)(C3)C2,11.8 µM (active),
CC(C)(C)C(=O)OCOP(=O)(COCCn1cnc2c(N)ncnc21)OCOC(=O)C(C)(C)C,944 nM (active) and 411 nM (active),

Compound,Potency,"viability, % of control"
CCN(CC)CC(=O)Nc1c(C)cccc1C(=O)OC,,95.8%
CNc1nc(Cc2ccccc2)nc2c1CCNC[C@@H]2C,11.6 µM (active),
CC(C)CC1NC(=O)C(C)NC(=O)C(CC(C)C)OC(=O)CCCNC1=O (stereo not given),,100%
CN(C/C=C/c1ccccc1)Cc1cccc2ccccc12,,55.1%
C[C@@H]1CC[C@@]2(OC1)OC1CC3C4CC=C5CC(O)CCC5(C)C4CCC3(C)C1[C@@H]2C (stereo not given in full),,89.3%
COC(=O)C1=C(C)NC(c2ncc(F)cc2F)=N[C@@H]1c1ccc(F)cc1Cl,20.9 µM (active),
CN(C)c1cc(NC(=O)CNC(C)(C)C)c(O)c2c1C[C@@H]1C[C@H]3[C@H](N(C)C)C(=O)C(C(N)=O)=C(O)[C@@]3(O)C(=O)C1=C2O,,78.1%
NC1CCN(c2nc3c(cc2F)c(=O)c(C(=O)O)cn3-c2ccc(F)cc2F)C1 (stereo not given),,81.6%
C#CCOc1ccc2c(c1)c(-c1ccc(C(C)C)cc1)nc(=O)n2C(C)C,9.2 µM (active),
NS(=O)(=O)c1ccc(Cl)c(S(N)(=O)=O)c1,,79%
CCCC1OC2C[C@@H]3[C@H]4CCC5=CC(=O)C=C[C@]5(C)[C@H]4C(O)C[C@]3(C)[C@]2(C(=O)CO)O1 (stereo not given in full),7.42 µM (active),
C=C1C(=O)OC2/C=C(\CO)CC/C=C(\C=O)C(O)C(OC(=O)C(C)CC)C12 (stereo not given),2.86 µM (active),
COc1c(C)c(OCC(O)C(C)(C)O)cc2c1COC2=O (stereo not given),,110%
O=C(CO)N1CCC(c2[nH]nc(-c3ccc(Cl)cc3)c2-c2ccncn2)CC1,9.2 µM (active),
C1CCC(C(CC2CCCCN2)C2CCCCC2)CC1 (stereo not given),2.95 µM (active),
C[C@@H]1CN(CC(=O)N2CC(C)(C)c3ncc(Cc4ccc(F)cc4)cc32)[C@@H](CN2CCOC[C@H]2C)CN1,0.468 µM (active),
C[C@H]1C[C@H]2[C@@H]3CCC4=CC(=O)C=C[C@]4(C)[C@@]3(Cl)[C@@H](O)C[C@]2(C)[C@@]1(O)C(=O)CO,13.3 µM (active),
CC(C)n1nc(Cc2cccc3ccccc23)c2c(N)ncnc21,8.2 µM (active),
NC[C@H]1O[C@H](O[C@H]2[C@H](O)[C@@H](O[C@H]3O[C@H](CO)[C@@H](O)[C@H](N)[C@H]3O)[C@H](N)C[C@@H]2N)[C@H](N)C[C@@H]1O,18.6 µM (active),
Nc1ncnc2nc(-c3ccc(N4CCOCC4)nc3)cc(-c3cccc(Br)c3)c12,8.33 µM (active),
